# KinaseGlo FLuc: Counterscreen for Luciferase (Kinase-Glo TM) Inhibition; AID 1379, 2008; Luciferin 4-monooxygenase (Photuris pensylvanica), Q27757; actives 0.28% (n = 200,000); Potency, µM (highest dose often 38.3 µM), for the others: top-dose activity change, negative = inhibition, actives largely listed as inhibitors; Kinase-Glo luciferase, ATP luminescence, 8 min; note: % is set by controls: 0 for no effect and ±100 for the full control effect; nearly all actives have a fitted effect of over 60% in size
#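 Recombinant Kinase-Glo luciferase, 10 uM ATP (linear range), luciferin; imidazole pH 7.2 / KCl / MgCl2 / Tween / BSA buffer; 8 min RT; luminescence.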
# FLuc modulator: qHTS profiling assay for firefly luciferase inhibitor/activator using purifed enzyme and Km concentrations of substrates (counterscreen for miR-21 project); purified FLuc, Km substrates, luminescence inhibition; Luciferin 4-monooxygenase (Photinus pyralis), P08659; Potency, µM (top dose mostly 57.5 µM), for inactives: top-dose activity change, negative = inhibition, most hits filed as inhibitors; AID 588342, 2011; actives 6.9% (n = 360,000);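 note: plate controls were vehicle for no effect and reference inhibitor for full effect; nearly all actives have a fitted effect of over 55% in size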
# Target sequence (P08659 whole entry, looked up): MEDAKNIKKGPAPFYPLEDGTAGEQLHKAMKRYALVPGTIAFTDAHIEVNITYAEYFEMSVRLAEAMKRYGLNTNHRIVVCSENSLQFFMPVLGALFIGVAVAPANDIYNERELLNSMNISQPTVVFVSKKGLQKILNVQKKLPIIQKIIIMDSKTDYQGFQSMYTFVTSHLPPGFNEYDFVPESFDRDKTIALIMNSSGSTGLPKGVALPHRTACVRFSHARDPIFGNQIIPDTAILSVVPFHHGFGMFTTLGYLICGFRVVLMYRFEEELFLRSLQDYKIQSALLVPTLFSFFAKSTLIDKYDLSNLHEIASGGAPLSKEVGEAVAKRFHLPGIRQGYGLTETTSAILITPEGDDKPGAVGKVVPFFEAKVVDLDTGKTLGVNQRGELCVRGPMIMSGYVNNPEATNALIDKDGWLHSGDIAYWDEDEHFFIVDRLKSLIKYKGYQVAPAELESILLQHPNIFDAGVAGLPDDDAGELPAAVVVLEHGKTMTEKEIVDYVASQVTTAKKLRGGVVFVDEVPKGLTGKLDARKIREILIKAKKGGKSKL
#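 Biochemical qHTS of compounds, final roughly 60 µM downward over six points, against 10 nM purified firefly luciferase using Km concentrations of substrates (10 uM D-luciferin, 10 uM ATP) in Tris acetate pH 7.5 buffer; luminescence output.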
# NPC1 prom act: qHTS Assay for NPC1 Promoter Activators | Huh7 NPC1 promoter luciferase reporter, 24 h | Potency, µM (titrated, usually from 9.22 µM), for the others: at the highest dose activation, most hits filed as activators | actives 2.4% (n = 320,000); note: % of control where 0% means no effect; nearly all actives have a fitted effect of over 60% in size
#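 Huh7 reporter cells (NPC1 promoter driving luciferase) are dosed with compound for 24 h at 37 °C, 5% CO2; luciferase detection reagent is then added and luminescence measured after 10 min at ambient temperature.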
# SMN2 splice enh: qHTS Assay for Enhancers of SMN2 Splice Variant Expression. HEK293 SMN2-luciferase splicing reporter, luminescence, 30-36 h. Potency, µM (highest dose often 46.1 µM), without a hit: top-dose activity change, positive = activation, most hits filed as activators. actives 2.8% (n = 210,000). AID 1458, 2008; note: % of control where 0% means no effect; nearly all actives have a fitted effect of over 55% in size
#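 HEK293 cells carry an SMN2 minigene-luciferase reporter in which exon 7 inclusion puts luciferase in frame. Cells were seeded at 2000 cells/well, attached for 10-12 hours, then exposed to compounds for 30-36 hours at 37C before ONE-Glo luminescence.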
# Rab9 prom act: qHTS Assay for Rab9 Promoter Activators; Huh7 Rab9 promoter-luciferase reporter, luminescence, 24 h; Potency, µM (doses to about 9.22 µM), without a hit: top-dose activation, negative = inhibition, most hits filed as activators; actives 2.8% (n = 320,000); AID 485297, 2010; note: % of control where 0% means no effect; nearly all actives have a fitted effect of over 60% in size
#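 Quantitative HTS format; Huh7 Rab9-luciferase reporter cells (1500/well) receive compound 2 h post-plating, incubate 24 h at 37 °C, then get luciferase reagent for 10 min before luminescence reading.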
# ELG1 genotox: qHTS screen for small molecules that induce genotoxicity in human embryonic kidney (HEK293T) cells expressing luciferase-tagged ELG1. HEK293T ELG1-luciferase reporter, luminescence, 16 h. Potency, µM (titrated, usually from 46 µM), without a hit: at the top dose activity change, positive = activation, actives largely listed as activators. actives 1.3% (n = 330,000); note: % of control where 0% means no effect; nearly all actives have a fitted effect of over 60% in size
#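 Genotoxicity was scored as increased ELG1-luciferase reporter signal, measured by ONE-Glo luminescence (30 min, room temperature). Compound or vehicle exposure of the HEK293T reporter cells lasted 16 hr at 37°C.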
# An asterisk follows results filed as active; ? = inconclusive; . = no result shown; [ ] = dose if it differs, or a comment. Rows were chosen to be rich in hits. Some 7.5% of all compounds tested hit in one or more screens of this group. Calls come from the whole dose curve; as a rule, active = well fitted curve in the direction sought with a large enough effect; inconclusive = small, poorly fitted or top-dose-only effect, or another doubt; inactive = no such curve, though single readings can be large; an effect the other way counts as inactive or inconclusive. Potency is the fitted concentration of half-maximal effect.
SMILES,KinaseGlo FLuc,FLuc modulator,NPC1 prom act,SMN2 splice enh,Rab9 prom act,ELG1 genotox
Cc1ccc(OCC(=O)OCc2cc(=O)n3ccsc3n2)cc1C,.,2%,.,.,.,.
COn1c(-c2ccccc2)nc2ccc(Cl)cc21,-7%,12µM*,?,28%,?,14%
COc1ccc(NC(=O)c2ccc3[nH]c(=O)c(=O)[nH]c3c2)c(OC)c1,.,-2%,-3%,.,-2%,0%
O=C(NCCc1ccccc1F)c1ccc2c(c1)OCCO2,.,0.048µM*,0.025µM*,.,0.0006µM*,?
COC(=O)c1sccc1NC(=O)c1ccc2c(c1)OCO2,-4%,6%[2.3 µM],0%,27%,-2%,3%
COc1ccc(NC(=O)CCc2c(C)nc3c(c2C)c(=O)n(C)c(=O)n3C)cc1OC,.,5%,.,-3%,.,.
COc1cccc(NC(=O)c2ccccc2-c2nc(-c3ccc(Cl)cc3)no2)c1,-1%,13µM*,9%,-2%,9%,-3%
Cc1nn(CC(=O)NCc2ccc(OC(C)C)cc2)c(=O)c2c(C)n(-c3ccc(Cl)cc3)nc12,.,-16%,.,.,.,.
COC(=O)Cc1[nH]n(-c2nc3ccccc3s2)c(=O)c1C(C)=Nc1ccc(C)cc1,-6%,?,-34%,-94%,-44%,-12%
COc1ccccc1-c1cc(=O)c2cccc(OC)c2o1,-3%,.,.,23%,.,.
O=C(c1ccccc1)c1nnc(-c2ccccc2F)o1,?,0.54µM*,16%,26%,24%,16µM*
CCN(CC)c1ccc(CNc2ccc(Br)cn2)cc1,0%,?,?,?,26%,10µM*
COc1cc2ccccc2cc1C(=O)Nc1ccc(C)cn1,.,3µM*,?,.,?,2.9µM*
COc1ccc(NC(=O)c2ccco2)cc1NC(=O)c1cccc(C)c1OC,.,?,.,-31%,.,.
O=C(/C=C/c1ccco1)Nc1scc(-c2ccccc2)c1C(=O)O,.,4.8µM*,0.45µM*,.,0.5µM*,?
CCOc1cc(/C=N/O)cc(Br)c1OCC,1%,1%,-6%,-40%,1%,-1%
COc1ccc(-n2nnnc2C2CCN(S(=O)(=O)c3ccc(C)cc3)CC2)cc1,.,7%,.,-16%,.,.
Cc1ccc(NC(=O)CN2C(=O)NC(C)(c3ccc4c(c3)OCO4)C2=O)cc1 (stereo not drawn),.,.,.,.,.,-1%
CCN1CCN(c2ccc(NC(=O)c3cccc(F)c3)cc2Cl)CC1,-3%,17µM*,?,.,3.5µM*,?
Cc1cccc(NC(=S)NC(=O)C2CC2)c1,.,?,27%,.,20%,?
CCOC(=O)c1c(C)[nH]c(CCC(=O)NCc2ccc(OC)c(OC)c2)c1C,.,-3%,.,.,.,.
CS(=O)(=O)c1ccc(Cl)c(NC(=O)COC(=O)CNC(=O)c2sc3ccccc3c2Cl)c1,.,15µM*,0%,.,-1%,-4%
CN(C)c1ccc(Nc2ccc([N+](=O)[O-])cn2)cc1,.,?,3.5µM*,.,?,?
NNC(=O)c1csc(COc2cc(Cl)cc(Cl)c2)n1,.,4%,-6%,.,-3%,1%
N#Cc1ccc2c(c1)C[C@]1(c3ccsc3)Oc3c(c(=O)oc4ccc(F)cc34)C2O1,.,?,-3%[1.84 µM],.,-7%[1.84 µM],.
O=C(C1CC(c2ccc(F)cc2)=NO1)N1CCCCC1 (stereo not drawn),-3%,15µM*,3.2µM*,28µM*,?,?
Cc1ccc(NC(=O)C2=C(O)CCn3c2nc2ccccc23)cc1,-4%,12µM*,17%,-16%,8%,1%
O=C(OCC(=O)c1ccc(Cl)s1)c1ccc(CO)cc1,.,21µM*,0%,.,0%,-1%

# From PubChem
